Test results from PubChem BioAssay (NCATS).
Several values for one entry are separate records, joined by “and”; a condition that tells them apart may be missing. Equal values may be shown once. Inconclusive results are not listed. A call without a number means that no potency is given here. Values without a mark were called inactive. Activity calls are given as the source filed them. Calls follow the shape of the dose curve; as a rule, active = well fitted cell-killing curve with a large enough effect; inconclusive = small, poorly fitted or top-dose-only effect, or effect the other way; inactive = no such curve, though single readings can be large or run the other way.

Legend:
[1] = Viability qHTS for spleen associated tyrosine kinase inhibitor (SYKi) naive MV4-11 cells (AID 1963823); also: nearly all actives have a fitted effect of over 40% in size
How it was run: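 SYKi-naive MV4-11 AML cells, 500 per well, were exposed to library compounds for 72 hr at 37 C, 5% CO2. Viability was then read by CellTiter-Glo luminescence after 10 min at room temperature.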

[2] = Viability qHTS for spleen associated tyrosine kinase inhibitor (SYKi) drug resistant MV4-11 cells (AID 1963824); also: nearly all actives have a fitted effect of over 35% in size
How it was run: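 SYK inhibitor-resistant MV4-11 AML cells, 500 per well, added to predispensed compounds and incubated 72 hr at 37 C, 5% CO2. Viability measured by CellTiter-Glo luminescence after 10 min at room temperature.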
Potency is read from the fitted curve at half-maximal effect.

| Compound | Potency [1] | Potency [2] | viability (% of control) [1] | viability, % of control [2] |
| --- | --- | --- | --- | --- |
| C=CC(C)(O)CC[C@@H]1[C@@]2(C)CCCC(C)(C)C2CC[C@@]1(C)O (stereo not given in full) | 25.9 µM (active) | 20.6 µM (active) | – | – |
| C=C(C)[C@@H]1CC[C@]2(C)CC[C@]3(C)C(CCC4[C@@]5(C)CC[C@H](O)C(C)(C)C5CC[C@]43C)C12 (stereo not given in full) | inactive | inactive | – | – |
| O=C(O[C@H]1[C@@H]2C[C@@H]3OC[C@@](O)([C@H]2[C@H](O[C@@H]2O[C@H](CO)[C@@H](O)[C@H](O)[C@H]2O)O3)[C@@H]1O)c1ccccc1 | inactive | inactive | – | – |
| COC(=O)CCC(=O)OC[C@]1(C)CCC[C@@]2(C)C3CC[C@]4(C)C=CC3(CCC12)C4 (stereo not given in full) | inactive | inactive | – | – |
| O=C(c1cn(Cc2cncn2Cc2ccc(Br)cc2)cc1-c1cccc2ccccc12)N1CCOCC1 | 0.82 µM (active) | 1.64 µM (active) | – | – |
| CCOC(=O)Nc1cc(-c2ccc(C)c(NS(C)(=O)=O)c2)nn2c(C)nnc12 | 0.651 µM (active) | 0.651 µM (active) | – | – |
| COc1ccc(CN2CCN(C(c3ccc(F)cc3)c3ccc(F)cc3)CC2)c(OC)c1OC | 15 µM (active) and 14.6 µM (active) | 21.1 µM (active) and 16.4 µM (active) | – | – |
| C/C(=C\CCC(C)CCO)C(=O)OC1(C)CCC2C(C(=O)O)=COC(OC3OC(CO)C(O)C(O)C3O)C21 (stereo not given) | inactive | inactive | – | – |
| C[C@@H]1O[C@@H](O[C@H]2[C@H](OC(=O)[C@]34CCC(C)(C)C[C@H]3C3=CCC5[C@@]6(C)CC[C@H](O[C@@H]7O[C@H](CO[C@@H]8OC[C@H](O)[C@H](O)[C@H]8O)[C@@H](O)[C@H](O)[C@H]7O)C(C)(C)C6CC[C@@]5(C)[C@]3(C)C[C@H]4O)OC[C@@H](O)[C@@H]2O)[C@H](O)[C@H](O[C@@H]2OC[C@](O)(CO)[C@H]2O)[C@H]1O[C@@H]1OC[C@H](O)[C@H](O[C@@H]2OC[C@@H](O)[C@H](O)[C@H]2O)[C@H]1O (stereo not given in full) | – | – | 88.4% [at 9.25 µM] | 88.4% [at 9.25 µM] |
| O=C(/C=C/c1c(C(=O)O)[nH]c2cc(Cl)cc(Cl)c12)Nc1ccccc1 | inactive | inactive | – | – |
| C[C@@H]1O[C@@H](O[C@H]2[C@H](O[C@H]3[C@H](O)[C@@H](C(=O)O)O[C@@H](O[C@H]4CC[C@@]5(C)C(CC[C@]6(C)C5CC[C@]57OC[C@@]8(CCC(C)(C)CC85)[C@H](O)C[C@]76C)C4(C)C)[C@@H]3O[C@@H]3O[C@H](CO)[C@@H](O[C@@H]4OC[C@@H](O)[C@H](O)[C@H]4O)[C@H](O)[C@H]3O)O[C@H](CO)[C@H](O)[C@@H]2O)[C@H](O)[C@H](O)[C@H]1O (stereo not given in full) | – | – | 77.6% [at 9.25 µM] | 94.7% [at 9.25 µM] |
| CCC(O)C(C)C1CCC(C(C)C(=O)O)O1 (stereo not given) | inactive | inactive | – | – |
| CN1CCC(c2c(O)cc(O)c3c(=O)cc(-c4ccccc4Cl)oc23)C(O)C1 (stereo not given) | 0.259 µM (active) | 0.206 µM (active) | – | – |
| CC(C)NC[C@H](O)COc1ccc(CCOCC2CC2)cc1 | inactive | inactive | – | – |
| CCCc1[nH]nc2c1C(c1cc(Cl)cc(Cl)c1O)C(C#N)=C(N)O2 (stereo not given) | 16.4 µM (active) | 16.4 µM (active) | – | – |
| CC(=O)C1=CCC2C3CCC4CC(O[C@@H]5O[C@H](CO)[C@@H](O[C@@H]6O[C@@H](C)[C@H](O)[C@@H](O)[C@H]6O)[C@H](O)[C@H]5O[C@@H]5O[C@H](CO)[C@@H](O)[C@H](O)[C@H]5O)CCC4(C)C3CCC12C (stereo not given in full) | inactive | inactive | – | – |
| CC[C@H](CO)Nc1nc(Nc2cccc(-c3ccccn3)c2)c2ncn(C(C)C)c2n1 | 2.59 µM (active) | 5.17 µM (active) | – | – |
| O=C1C(Cl)=C(N2CCOCC2)C(=O)N1c1ccc(Cl)c(Cl)c1 | 5.63 µM (active) | 5.02 µM (active) | – | – |
| C/C(=C\CCC(C)(C)O)CCO[C@@H]1O[C@H](CO[C@@H]2O[C@@H](C)[C@H](O)[C@@H](O)[C@H]2O)[C@@H](O)[C@H](O)[C@H]1O | inactive | inactive | – | – |
| C=C1C(O)CC2C(C(=O)O)=COC(OC3OC(CO)C(O)C(O)C3OC(=O)/C=C\c3ccc(O)cc3)C12 (stereo not given) | inactive | inactive | – | – |
| CCCCC/C=C\C/C=C\CCCCCCCC(=O)NC(C)c1ccccc1 (stereo not given) | 11.9 µM (active) | 7.5 µM (active) | – | – |
| CC(=O)N[C@@H](CC(C)C)C(=O)N[C@@H](CCC(=O)O)C(=O)N[C@@H](CCC(=O)O)C(=O)N[C@@H](CC(=O)O)C(=O)Nc1ccc2c(C(F)(F)F)cc(=O)oc2c1 | inactive | inactive | – | – |
| NS(=O)(=O)c1ccc(S(=O)(=O)Nc2cccc3c(Cl)c[nH]c23)cc1 | 0.235 µM (active) | 0.332 µM (active) | – | – |
| CC(C)CC1NC(=O)C(C(C)c2ccccc2)NC(=O)C(C(C)C)NC(=O)C(C)NC(=O)CCCNC(=O)C(Cc2c[nH]c3ccccc23)NC(=O)C(C)NC1=O (stereo not given) | inactive | inactive | – | – |
| CC(C)(C)Nc1nc2cc(Cl)c(Cl)cc2nc1S(C)(=O)=O | 0.731 µM (active) | 0.731 µM (active) | – | – |

| Compound | Potency [1] | Potency [2] | viability (% of control) [1] | viability, % of control [2] |
| --- | --- | --- | --- | --- |
| CN(C)C(CCOc1cccc2ccccc12)c1ccccc1 (stereo not given) | 18.4 µM (active) | 14.6 µM (active) | – | – |
| O=C(O[C@@H]1O[C@H](CO)[C@@H](O)[C@H](O)[C@H]1O)c1c(O)cc(O)cc1/C=C/c1ccccc1 | inactive | inactive | – | – |
| CC(C)=CCC/C(C)=C/CO[C@@H]1O[C@H](CO[C@@H]2O[C@@H](CO)[C@H](O)[C@H]2O)[C@@H](O)[C@H](O)[C@H]1O | inactive | inactive | – | – |
| COc1ccc(-c2cc(=O)c3c(O)cc(O[C@@H]4O[C@H](CO[C@@H]5O[C@@H](C)[C@H](O)[C@@H](O)[C@H]5O)[C@@H](O)[C@H](O)[C@H]4O)cc3o2)cc1O | inactive | inactive | – | – |
| C=C(C)C(=O)O[C@H]1[C@H]2C(=C)C(=O)O[C@@H]2C[C@@H](C)[C@@H]2O[C@@H]2C(=O)[C@](C)(O)[C@@H]1OC(C)=O | 2 µM (active) | 1.59 µM (active) | – | – |
| OCC1=C[C@@H](O)[C@@H]2C=CO[C@@H](O[C@@H]3O[C@H](CO)[C@@H](O)[C@H](O)[C@H]3O)[C@H]12 | inactive | inactive | – | – |
| Cc1cc(C)nc(NS(=O)(=O)c2ccc(NC(=S)NC(=O)COc3ccc(Br)cc3Cl)cc2)n1 | inactive | inactive | – | – |
| CC1=CC(=O)C(C(C)C)=C/C1=N/OC(=O)c1ccccc1C | 5.17 µM (active) | 4.61 µM (active) | – | – |
| O=C(/C=C/c1ccc(O)c(O)c1)OC[C@H]1O[C@@H](OC2CCCCC2O)[C@H](O)[C@@H](O)[C@@H]1O (stereo not given in full) | inactive | inactive | – | – |
| CCCC(=O)O[C@]1(C(=O)CCl)[C@@H](C)C[C@H]2[C@@H]3CCC4=CC(=O)C=C[C@]4(C)[C@@]3(F)C(=O)C[C@@]21C | 11.9 µM (active) | 13.3 µM (active) | – | – |
| COc1c/c(=C2\C=c3ccccc3=N2)[nH]/c1=C\c1[nH]c(C)cc1C | 5.17 µM (active) | 5.8 µM (active) | – | – |
| C=C1CN(Cc2ccc(C(=O)Nc3ccccc3N)cc2)C(=O)c2ccccc21 | 0.651 µM (active) | 0.517 µM (active) | – | – |
| O=C(O)Cc1cn([C@@H]2O[C@H](CO)[C@@H](O)[C@H](O)[C@H]2O[C@@H]2O[C@H](CO)[C@@H](O)[C@H](O)[C@H]2O)c2ccccc12 | inactive | inactive | – | – |
| C=C(C)[C@@H]1CC[C@]2(C)CC[C@]3(C)[C@H](CC[C@@H]4[C@@]5(C)CC[C@@H](O)C(C)(C)[C@@H]5CC[C@]43C)[C@@H]12 | inactive | inactive | – | – |
| C/C=C/C=C/[C@@H]1O[C@](O)([C@H](CC)C(=O)NC/C=C/C=C(\C)[C@@H](OC)[C@@H](C)[C@@H]2O[C@H](/C=C/C=C/C=C(\C)C(=O)c3c(O)ccn(C)c3=O)[C@H](O)[C@@H]2O)[C@H](O)[C@H](O)C1(C)C | – | – | 84.2% [at 9.25 µM] | 85.3% [at 9.25 µM] |
| CN[C@H](CC(C)C)C(=O)N[C@H]1C(=O)N[C@@H](CC(N)=O)C(=O)N[C@H]2C(=O)N[C@H]3C(=O)N[C@H](C(=O)N[C@H](C(=O)O)c4cc(O)cc(O)c4-c4cc3ccc4O)[C@H](O[C@H]3C[C@](C)(N)[C@@H](O)[C@H](C)O3)c3ccc(c(Cl)c3)Oc3cc2cc(c3O[C@@H]2O[C@H](CO)[C@@H](O)[C@H](O)[C@H]2O[C@H]2C[C@](C)(NCc3ccc(-c4ccc(Cl)cc4)cc3)[C@@H](O)[C@H](C)O2)Oc2ccc(cc2Cl)[C@H]1O | inactive | inactive | – | – |
| CCOC(=O)c1c(C)nn(-c2cccc([N+](=O)[O-])c2)c1C | inactive | inactive | – | – |
| C=C1CCC[C@]2(C)CC/C(=C(/CO)C(=O)OC)C[C@@H]12 | 20.6 µM (active) | 14.6 µM (active) | – | – |
| CC1(CO)CC2C(O)C3=C(CC(C)(O)C2C1)C(=O)OC3 (stereo not given) | inactive | inactive | – | – |
| COc1cc(/C=C/C(=O)O[C@H]2[C@@H]3C=CO[C@@H](O[C@@H]4O[C@H](CO)[C@@H](O)[C@H](O)[C@H]4O)[C@@H]3[C@@]3(CO)O[C@@H]23)ccc1O | inactive | inactive | – | – |
| CC(C)n1nc(-c2ccc(NC(=O)Nc3cccc(C(F)(F)F)c3)cc2)c2c(N)ncnc21 | inactive | inactive | – | – |
| CC1=CC(=O)CC(C)(C)C1(O)CCC(C)O (stereo not given) | inactive | inactive | – | – |
| C=C1C(=O)OC2C1CCC1(C)C(O)CC=C(C)C21 (stereo not given) | 10.3 µM (active) | 4.61 µM (active) | – | – |
| CC(=O)N1CCN(C(=O)Cc2ccc(Nc3ncc(F)c(Nc4ccc(C(=O)Nc5ccccc5Cl)cc4)n3)cc2)CC1 | 0.517 µM (active) | 0.517 µM (active) | – | – |
| CC1(C)CC[C@]2(C(=O)O[C@@H]3O[C@H](CO[C@@H]4O[C@H](CO)[C@@H](O)[C@H](O)[C@H]4O)[C@@H](O)[C@H](O[C@@H]4O[C@H](CO)[C@@H](O)[C@H](O)[C@H]4O)[C@H]3O)[C@H](O)C[C@]3(C)C(=CCC4[C@@]5(C)CC[C@H](O[C@@H]6OC[C@@H](O)[C@H](O)[C@H]6O)[C@@](C)(C(=O)O)C5CC[C@]43C)[C@@H]2C1 (stereo not given in full) | – | – | 67.4% [at 9.25 µM] | 65.4% [at 9.25 µM] |
